Targets with a hit are over-represented here; the source holds about 8,800 in all. About 0.5% of all pairs of compound and target were hits. Values without a mark were called inactive.

Chain of UniProt Q9UPW6 (Q9UPW6 whole entry, looked up): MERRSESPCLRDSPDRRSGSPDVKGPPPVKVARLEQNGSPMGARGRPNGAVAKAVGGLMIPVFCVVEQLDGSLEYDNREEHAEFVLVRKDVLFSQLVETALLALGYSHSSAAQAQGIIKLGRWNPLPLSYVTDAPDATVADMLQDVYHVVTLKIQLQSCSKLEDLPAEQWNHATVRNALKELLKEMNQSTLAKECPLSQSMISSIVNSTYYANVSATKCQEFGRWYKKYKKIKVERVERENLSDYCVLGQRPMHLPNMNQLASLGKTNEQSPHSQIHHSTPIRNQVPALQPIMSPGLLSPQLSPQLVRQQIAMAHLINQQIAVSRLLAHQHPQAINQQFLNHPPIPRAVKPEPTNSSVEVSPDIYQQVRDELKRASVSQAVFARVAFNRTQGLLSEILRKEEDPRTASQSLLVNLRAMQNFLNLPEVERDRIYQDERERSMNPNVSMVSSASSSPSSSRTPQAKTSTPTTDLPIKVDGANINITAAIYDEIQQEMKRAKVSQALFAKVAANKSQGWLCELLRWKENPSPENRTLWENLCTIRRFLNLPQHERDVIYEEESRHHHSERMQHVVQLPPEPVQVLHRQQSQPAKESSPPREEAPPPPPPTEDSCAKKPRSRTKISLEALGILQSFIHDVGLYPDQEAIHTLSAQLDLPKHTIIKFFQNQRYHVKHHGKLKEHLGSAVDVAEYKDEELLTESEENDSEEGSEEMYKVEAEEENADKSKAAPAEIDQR
Chain of UniProt Q96JX3 (Q96JX3 whole entry, looked up): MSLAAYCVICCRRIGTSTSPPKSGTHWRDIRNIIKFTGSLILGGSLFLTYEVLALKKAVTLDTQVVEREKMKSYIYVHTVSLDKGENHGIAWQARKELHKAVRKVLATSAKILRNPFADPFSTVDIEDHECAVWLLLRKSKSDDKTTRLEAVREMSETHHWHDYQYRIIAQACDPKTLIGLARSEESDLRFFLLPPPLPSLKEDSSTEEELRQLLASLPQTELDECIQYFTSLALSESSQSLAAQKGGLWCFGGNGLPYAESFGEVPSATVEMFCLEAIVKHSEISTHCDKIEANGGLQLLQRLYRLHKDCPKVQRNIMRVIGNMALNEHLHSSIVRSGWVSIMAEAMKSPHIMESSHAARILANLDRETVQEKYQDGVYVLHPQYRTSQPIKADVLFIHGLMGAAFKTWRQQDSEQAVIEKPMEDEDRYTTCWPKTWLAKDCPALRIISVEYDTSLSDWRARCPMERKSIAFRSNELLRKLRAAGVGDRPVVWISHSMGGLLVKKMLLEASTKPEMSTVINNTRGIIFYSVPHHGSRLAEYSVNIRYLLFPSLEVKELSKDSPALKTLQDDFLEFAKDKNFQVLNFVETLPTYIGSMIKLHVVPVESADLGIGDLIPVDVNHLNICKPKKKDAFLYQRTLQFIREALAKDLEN
Chain of UniProt P51812 (P51812 whole entry, looked up): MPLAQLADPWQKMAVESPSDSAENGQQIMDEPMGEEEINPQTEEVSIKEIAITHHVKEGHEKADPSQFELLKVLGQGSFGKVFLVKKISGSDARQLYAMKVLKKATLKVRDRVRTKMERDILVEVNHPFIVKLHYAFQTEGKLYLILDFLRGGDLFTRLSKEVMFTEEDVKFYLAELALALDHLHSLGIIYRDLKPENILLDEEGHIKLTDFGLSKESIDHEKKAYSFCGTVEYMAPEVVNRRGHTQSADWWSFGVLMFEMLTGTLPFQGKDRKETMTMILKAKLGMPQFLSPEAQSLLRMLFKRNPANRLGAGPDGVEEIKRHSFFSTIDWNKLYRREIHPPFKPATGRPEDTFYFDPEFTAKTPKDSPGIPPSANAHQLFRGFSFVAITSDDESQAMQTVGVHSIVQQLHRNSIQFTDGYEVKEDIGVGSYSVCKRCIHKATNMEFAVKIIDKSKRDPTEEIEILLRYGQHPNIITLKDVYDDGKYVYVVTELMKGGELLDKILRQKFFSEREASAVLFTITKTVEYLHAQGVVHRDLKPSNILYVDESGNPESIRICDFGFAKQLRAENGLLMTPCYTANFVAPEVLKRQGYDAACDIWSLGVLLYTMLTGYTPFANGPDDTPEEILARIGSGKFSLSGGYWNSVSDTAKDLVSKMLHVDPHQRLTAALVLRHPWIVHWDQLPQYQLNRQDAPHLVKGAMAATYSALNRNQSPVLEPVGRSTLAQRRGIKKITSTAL
Chain of UniProt P19793 (P19793 whole entry, looked up): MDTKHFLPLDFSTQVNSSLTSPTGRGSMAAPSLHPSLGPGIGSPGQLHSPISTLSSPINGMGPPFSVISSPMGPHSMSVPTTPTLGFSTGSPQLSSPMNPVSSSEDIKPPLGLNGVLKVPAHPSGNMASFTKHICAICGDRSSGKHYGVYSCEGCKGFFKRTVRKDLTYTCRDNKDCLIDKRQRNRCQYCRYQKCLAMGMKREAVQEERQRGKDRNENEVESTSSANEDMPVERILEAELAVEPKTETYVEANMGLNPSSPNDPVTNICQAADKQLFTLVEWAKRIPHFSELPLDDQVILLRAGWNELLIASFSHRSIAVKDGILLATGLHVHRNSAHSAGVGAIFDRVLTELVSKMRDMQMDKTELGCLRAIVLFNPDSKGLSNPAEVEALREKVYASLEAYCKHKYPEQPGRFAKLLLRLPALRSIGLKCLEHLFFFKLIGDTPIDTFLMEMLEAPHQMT
Chain of UniProt Q8TC12 (Q8TC12 whole entry, looked up): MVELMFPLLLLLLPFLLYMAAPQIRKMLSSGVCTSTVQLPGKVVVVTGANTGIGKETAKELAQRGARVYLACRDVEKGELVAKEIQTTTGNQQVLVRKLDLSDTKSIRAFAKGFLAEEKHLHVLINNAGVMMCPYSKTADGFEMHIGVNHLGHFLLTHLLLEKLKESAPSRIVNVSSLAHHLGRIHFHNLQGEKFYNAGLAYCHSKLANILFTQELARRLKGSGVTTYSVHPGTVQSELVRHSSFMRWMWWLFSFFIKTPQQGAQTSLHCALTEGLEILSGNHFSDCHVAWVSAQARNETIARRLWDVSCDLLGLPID
Chain of UniProt Q96LT9 (Q96LT9 whole entry, looked up): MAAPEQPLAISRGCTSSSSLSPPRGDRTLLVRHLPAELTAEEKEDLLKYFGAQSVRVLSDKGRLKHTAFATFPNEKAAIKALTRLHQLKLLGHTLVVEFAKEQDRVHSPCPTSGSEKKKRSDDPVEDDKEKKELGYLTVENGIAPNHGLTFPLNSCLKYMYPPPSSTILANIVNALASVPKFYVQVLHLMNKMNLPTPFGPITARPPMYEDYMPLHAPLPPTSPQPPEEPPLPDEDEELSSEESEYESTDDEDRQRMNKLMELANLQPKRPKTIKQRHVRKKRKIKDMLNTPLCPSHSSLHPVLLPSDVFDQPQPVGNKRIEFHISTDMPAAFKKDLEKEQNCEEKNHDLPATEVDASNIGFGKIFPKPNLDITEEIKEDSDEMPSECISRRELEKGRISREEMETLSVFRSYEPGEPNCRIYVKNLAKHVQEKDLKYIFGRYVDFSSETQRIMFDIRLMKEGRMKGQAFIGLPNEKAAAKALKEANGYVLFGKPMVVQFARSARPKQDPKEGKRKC
Chain of UniProt Q9BWG6 (Q9BWG6 whole entry, looked up): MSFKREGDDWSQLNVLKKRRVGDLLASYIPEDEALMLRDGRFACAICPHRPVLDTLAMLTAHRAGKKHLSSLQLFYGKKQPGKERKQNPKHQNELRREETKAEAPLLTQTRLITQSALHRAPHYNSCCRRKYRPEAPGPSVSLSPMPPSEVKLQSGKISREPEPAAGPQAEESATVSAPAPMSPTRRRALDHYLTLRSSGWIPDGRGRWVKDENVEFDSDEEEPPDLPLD
Chain of UniProt Q92698 (Q92698 whole entry, looked up): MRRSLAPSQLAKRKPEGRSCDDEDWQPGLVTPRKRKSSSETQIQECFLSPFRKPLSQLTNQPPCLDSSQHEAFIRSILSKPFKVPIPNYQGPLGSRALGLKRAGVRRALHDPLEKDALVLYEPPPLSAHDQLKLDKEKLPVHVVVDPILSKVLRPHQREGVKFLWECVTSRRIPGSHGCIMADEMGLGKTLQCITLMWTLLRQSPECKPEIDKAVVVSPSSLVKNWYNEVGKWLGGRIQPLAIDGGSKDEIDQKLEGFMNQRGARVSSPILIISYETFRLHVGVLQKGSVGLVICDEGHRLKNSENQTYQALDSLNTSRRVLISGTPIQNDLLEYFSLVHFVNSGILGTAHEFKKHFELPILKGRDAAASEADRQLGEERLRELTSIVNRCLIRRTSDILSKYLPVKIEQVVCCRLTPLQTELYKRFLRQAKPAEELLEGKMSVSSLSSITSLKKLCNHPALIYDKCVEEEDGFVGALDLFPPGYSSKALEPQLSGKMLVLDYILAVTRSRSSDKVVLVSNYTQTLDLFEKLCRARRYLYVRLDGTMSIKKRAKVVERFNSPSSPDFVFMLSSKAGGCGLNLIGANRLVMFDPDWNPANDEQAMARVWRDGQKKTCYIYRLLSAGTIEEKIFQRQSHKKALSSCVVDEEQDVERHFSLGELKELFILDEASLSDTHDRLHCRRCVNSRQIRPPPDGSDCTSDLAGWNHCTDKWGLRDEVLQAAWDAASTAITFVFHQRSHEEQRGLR
Chain of UniProt Q99496 (Q99496 whole entry, looked up): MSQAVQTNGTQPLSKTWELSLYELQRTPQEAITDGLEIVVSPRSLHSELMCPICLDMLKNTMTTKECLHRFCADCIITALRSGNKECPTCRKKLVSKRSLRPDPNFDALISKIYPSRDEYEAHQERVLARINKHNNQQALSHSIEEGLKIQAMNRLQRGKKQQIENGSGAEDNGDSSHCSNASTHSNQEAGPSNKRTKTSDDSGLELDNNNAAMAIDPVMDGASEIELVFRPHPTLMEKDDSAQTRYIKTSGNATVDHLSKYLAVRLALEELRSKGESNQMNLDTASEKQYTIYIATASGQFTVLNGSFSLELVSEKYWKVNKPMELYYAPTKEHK
Chain of UniProt Q96K19 (Q96K19 whole entry, looked up): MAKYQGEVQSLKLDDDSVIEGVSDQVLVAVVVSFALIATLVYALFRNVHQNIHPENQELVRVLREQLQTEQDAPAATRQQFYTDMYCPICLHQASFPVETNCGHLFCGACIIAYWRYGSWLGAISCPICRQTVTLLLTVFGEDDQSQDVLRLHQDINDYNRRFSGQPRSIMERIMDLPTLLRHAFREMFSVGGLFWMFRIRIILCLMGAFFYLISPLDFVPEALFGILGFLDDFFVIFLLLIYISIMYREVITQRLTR

Compound in the first experiment: CC(C)C1=C2N=C(C=C(N2N=C1)NCC3=CC=CC=C3)NCCCCCCN
The experiment in a line: log2 fold change, soluble protein after heating vs DMSO (PISA); higher = thermal stabilisation; K562 lysate, 10 uM; active = over 0.2 and 3.5 SD of the protein, either way, in both replicates (recomputed). The method, boiled down: (§1)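 Quantification was by TMTpro 16plex LC-MS/MS with equalised channel sums, applied to the supernatant after 21,000xg for 90 min. Samples were crude K562 extract at 1 mg/mL protein in PBS pH 7.4 with 1 mM MgCl2, treated with 10 μM compound for 30 min, heated for 3 min across 48°C-58°C, pooled and brought to 0.5% NP-40 at 4°C. Values are log-two fold changes in thermal stability relative to solvent controls, from duplicates.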
In the case of RXRA (UniProt P19793), the log2 fold change is 0.066.
For the target RDH11 (UniProt Q8TC12), the log2 fold change was 0.068.
On to RHOU (UniProt Q7L0Q8), for which the log2 fold change is 0.066.
The same measure, in the same setting: the same measure for RYR1 (UniProt P21817): -0.088; for RNF2 (UniProt Q99496): 0.017.
Same read-out and setting: the same measure for RAD54L (UniProt Q92698): 0.085; for RPS6KA3 (UniProt P51812): -0.11.
On the same count and under the same terms, in the case of RNPC3 (UniProt Q96LT9) it was -0.122; in that of ROBO2 isoform 3 (UniProt Q9HCK4), -0.045.
RNF24 isoform 2 (UniProt Q9Y225): the log2 fold change is 0.33.
For SCNM1 (UniProt Q9BWG6), the log2 fold change is 0.062.
As for RMI2 (UniProt Q96E14), the log2 fold change was -0.032.
The same measure, in the same setting: in the case of RNF170 (UniProt Q96K19) it was 0.084; in that of SEMA4G isoform 2 (UniProt Q9NTN9), -0.013; in that of QSER1, A0A3B3IRW6, -0.009.
Same read-out and setting: the same measure for S100A6 (UniProt P06703): -0.01; for SERAC1 (UniProt Q96JX3): -0.115.
On the same count and under the same terms, the same measure for RNF17 (UniProt Q9BXT8): -0.023.
For SATB2 (UniProt Q9UPW6), the log2 fold change was -0.029.
The same measure, in the same setting: in the case of RPS6KA5 (UniProt O75582) it was -0.027.

Compound in another experiment: CC1=C(C(CC(=O)N1)C2=CC=C(C=C2)C(F)(F)F)C(=O)NC3=C(C=C4C(=C3)C=NN4)F
The experiment is described as above. The method, boiled down:
as §1
For RXRA (UniProt P19793), the log2 fold change was 0.059.
Take SELENOK (UniProt Q9Y6D0): the log2 fold change was 0.092.
Still for that read-out and setting: the same measure for RDH11 (UniProt Q8TC12): -0.013; for RHOU (UniProt Q7L0Q8): 0.012; for RNF2 (UniProt Q99496): 0.009.
As to RAD54L (UniProt Q92698), the log2 fold change is 0.
On the same count and under the same terms, in the case of SAP30 (UniProt O75446) it was 0.101.
On the same count and under the same terms, the same measure for RPS6KA3 (UniProt P51812): -0.043.
Take RNPC3 (UniProt Q96LT9): the log2 fold change is -0.027.
In the case of RUFY2 isoform 1 (UniProt Q8WXA3), the log2 fold change is -0.118.
Regarding RNF24 isoform 2 (UniProt Q9Y225), the log2 fold change is -0.026.
On to SCNM1 (UniProt Q9BWG6), for which the log2 fold change is 0.065.
As to RNF170 (UniProt Q96K19), the log2 fold change is 0.302.
On the same count and under the same terms, in the case of QSER1, A0A3B3IRW6 it was -0.001.
The same measure, in the same setting: the same measure for RFNG (UniProt Q9Y644): 0.023; for SERAC1 (UniProt Q96JX3): 0.051.
Still for that read-out and setting: in the case of RBBP7 (UniProt C9J7L0) it was -0.187; in that of SATB2 (UniProt Q9UPW6), -0.007; in that of RPS6KA5 (UniProt O75582), 0.011.
On to RBM45 (UniProt Q8IUH3), for which the log2 fold change was -0.127.
Still for that read-out and setting: the same measure for RAD17 (UniProt O75943): 0.026.
On the same count and under the same terms, the same measure for RNASEH2B, A0A1B0GUE7: -0.12.

(Values after the supplement of paper PMC10849652.)
